Our source for the mean cell size values is the supplement of paper PMC4709259.

Counter-ions that a name gives are not always drawn. ± gives the standard deviation.

The assay deals with Jurkat. In words: mean cell size (FSC-A) relative to DMSO control (fraction of control); higher = larger cells. Conditions: 48 h. An outline of the steps: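 Jurkat cells at 600 cells/µl were incubated for 1 h and then treated for 48h with the Enzo Screen-Well FDA Approved Drug Library v2.0 at 25µM, with DMSO at 0.9% (v/v) final. Compounds that reduced counts below 20% of controls were retested in 10-fold dilutions down to 25nM. Cell count and mean cell size, taken as forward scatter area, were measured by flow cytometry relative to solvent-only controls. Each plate carried 6-12 controls, and values are means of 3 biological replicates.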
`Cc1cn(-c2cc(NC(=O)c3ccc(C)c(Nc4nccc(-c5cccnc5)n4)c3)cc(C(F)(F)F)c2)cn1` [Nilotinib] (concentration: 25 µM): the mean cell size was found to be 0.979 ± 0.037. Molecule `Cc1ccnc2c1NC(=O)c1cccnc1N2C1CC1` [Nevirapine] (concentration: 25 µM) returned a mean cell size of 0.924 ± 0.051. Take `CC(C)(O)c1ccccc1CC[C@@H](SCC1(CC(=O)O)CC1)c1cccc(/C=C/c2ccc3ccc(Cl)cc3n2)c1` [Montelukast·Na] (concentration: 25 µM): the mean cell size is 1.02 ± 0.077. The figure for `NS(=O)(=O)c1cc2c(cc1C(F)(F)F)NC(Cc1ccccc1)NS2(=O)=O` (stereo unspecified) [Bendroflumethiazide] (concentration: 25 µM) is 0.957 ± 0.041. Consider `CN1CCN(C2=Nc3cc(Cl)ccc3Nc3ccccc32)CC1` [Clozapine] (concentration: 25 µM), for which the mean cell size was 0.966 ± 0.025. Turning to `CN[C@@H]1[C@H](O)[C@H](NC)[C@H]2O[C@@]3(O)C(=O)C[C@@H](C)O[C@H]3O[C@@H]2[C@H]1O` [Spectinomycin·HCl Pentahydrate] (concentration: 25 µM), the mean cell size was found to be 1.05 ± 0.014.

Consider `CCNC(=O)CCC/C=C\C[C@@H]1[C@@H](/C=C/[C@@H](O)CCc2ccccc2)[C@H](O)C[C@@H]1O` [Bimatoprost] (concentration: 25 µM), for which the mean cell size amounted to 0.87 ± 0.025.

`Cc1onc(-c2ccccc2Cl)c1C(=O)N[C@@H]1C(=O)N2[C@@H]1SC(C)(C)[C@@H]2C(=O)O` [Cloxacillin·Na] (concentration: 25 µM) registered a mean cell size of 0.99 ± 0.031. Consider `CCC(=O)O[C@]1(C(=O)CCl)[C@@H](C)C[C@H]2[C@@H]3CCC4=CC(=O)C=C[C@]4(C)[C@@]3(F)[C@@H](O)C[C@@]21C` [Clobetasol Propionate] (concentration: 25 µM), for which the mean cell size was found to be 0.898 ± 0.015.

Molecule `OC(CNCC(O)C1CCc2cc(F)ccc2O1)C1CCc2cc(F)ccc2O1` (stereo unspecified) [Nebivolol·HCl] (concentration: 25 µM) returned a mean cell size of 1.15 ± 0.094. `COc1ccc2cc([C@H](C)C(=O)O)ccc2c1` [Naproxen] (concentration: 25 µM): the mean cell size was 0.941 ± 0.041.

As for `CCCCCOC(=O)Nc1nc(=O)n([C@@H]2O[C@H](C)[C@@H](O)[C@H]2O)cc1F` [Capecitabine] (concentration: 25 µM), the mean cell size worked out at 0.957 ± 0.019. In turn, `COC(=O)CCC(=O)CN` [Methyl Aminolevulinate·HCl] (concentration: 25 µM) displayed a mean cell size of 0.99 ± 0.033. Next, `CC1(C)O[C@@H]2[C@@H](CO[C@@]3(COS(N)(=O)=O)OC(C)(C)O[C@@H]23)O1` [Topiramate] (concentration: 25 µM): 0.969 ± 0.024; `S=c1[nH]cnc2nc[nH]c12` [Mercaptopurine Hydrate] (concentration: 25 µM): 1.08 ± 0.047.

Regarding `N=c1nc(N2CCCCC2)cc(N)n1O` [Minoxidil] (concentration: 25 µM), the mean cell size was 1 ± 0.024. `CNC(=O)c1cnn(-c2nc(N)c3ncn([C@@H]4O[C@H](CO)[C@@H](O)[C@H]4O)c3n2)c1` [Regadenoson] (concentration: 25 µM) showed a mean cell size of 0.991 ± 0.035. With `O=C(O)C[C@H](O)C[C@H](O)/C=C/c1c(C2CC2)nc2ccccc2c1-c1ccc(F)cc1` [Pitavastatin Calcium] (concentration: 25 µM), the mean cell size is 0.9938 ± 0.0093. Molecule `CN1CCC[C@@H]1CCO[C@](C)(c1ccccc1)c1ccc(Cl)cc1` [Clemastine Fumarate] (concentration: 25 µM) showed a mean cell size of 0.985 ± 0.024. As for `C[n+]1ccccc1/C=N/O` [Pralidoxime Chloride] (concentration: 25 µM), the mean cell size came to 1.08 ± 0.037. Next, `CN(C)CCC(c1ccc(Cl)cc1)c1ccccn1` (stereo unspecified) [Chlorpheniramine Maleate] (concentration: 25 µM): 0.961 ± 0.02; `NC(=O)OCC(COC(N)=O)c1ccccc1` [Felbamate] (concentration: 25 µM): 1.02 ± 0.053. In turn, `C[C@@H]1O[C@@H]1P(=O)(O)O` [Fosfomycin Calcium] (concentration: 25 µM) had a mean cell size of 0.916 ± 0.036. Turning to `CO/N=C(\C(=O)N[C@@H]1C(=O)N2C(C(=O)OC(C)OC(C)=O)=C(COC(N)=O)CS[C@H]12)c1ccco1` (stereo partly specified) [Cefuroxime Axetil] (concentration: 25 µM), the mean cell size is 0.99 ± 0.028.

`CN(C/C=C/C#CC(C)(C)C)Cc1cccc2ccccc12` [Terbinafine·HCl] (concentration: 25 µM) returned a mean cell size of 0.947 ± 0.018. The figure for `CC(=O)O[C@]1(C(C)=O)CC[C@H]2[C@@H]3C=C(C)C4=CC(=O)CC[C@]4(C)[C@H]3CC[C@@]21C` [Megestrol Acetate] (concentration: 25 µM) is 0.9825 ± 0.0053.
